14 compounds from PubChem BioAssay (NCI) can be followed below.

This is part of a sample that, as a whole, favours compounds with a hit. Of some 83,000 tested, about 20% had one in any assay.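 Note: values are percent growth. 100 is the growth of untreated cells, values between 100 and 0 indicate rising inhibition; between -100 and 0 indicates cell death.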 A number with no mark means an inactive call. The source made the active and inactive calls. Rule for the calls: active = growth percent below 10; inactive = the rest.

Among the test systems are SR leukemia; RPMI-8226 leukemia; OVCAR-8 ovarian; OVCAR-5 ovarian; OVCAR-4 ovarian; SK-OV-3 ovarian; IGROV1 ovarian; OVCAR-3 ovarian; HS 578T breast; NCI/ADR-RES ovarian.
Common to all, as to experiment: NCI-60 one-dose screen, 48 h (100 = growth as untreated, 0 = no growth, -100 = all killed)
Holding throughout (conditions): 10 µM unless noted

In the case of `CCn1cc(C(=O)O)c(=O)c2cc(F)c(N3CCN(CC(=O)Nc4ccc(S(=O)(=O)Nc5nccc(C)n5)cc4)C(C)C3)c(F)c21` (stereo not given), the growth was 103% in the experiment with SR leukemia; 109% with RPMI-8226 leukemia; 105% in the experiment with OVCAR-8 ovarian; 98.5% with OVCAR-5 ovarian; 104% in the experiment on OVCAR-4 ovarian; 113% in the experiment with SK-OV-3 ovarian. Further, the growth is 99.7% with IGROV1 ovarian, 113% in the experiment on OVCAR-3 ovarian, 99.6% in the experiment with HS 578T breast and 107% in the experiment with NCI/ADR-RES ovarian.
Turning to `N#Cc1c(-c2ccccc2)cc(-c2ccccc2)n(CCCC(=O)Nc2ccccc2N)c1=O`, the growth in the experiment on SR leukemia is 22.4%; in the experiment on RPMI-8226 leukemia, 48.9%; with OVCAR-8 ovarian it was 69.1%; with OVCAR-5 ovarian it was 95%; with OVCAR-4 ovarian it was 91.9%; in the experiment with SK-OV-3 ovarian it was 95.6%. Moreover, the growth is 51.7% in the experiment with IGROV1 ovarian, 26.2% in the experiment with OVCAR-3 ovarian, 43.5% with HS 578T breast and 39.5% in the experiment on NCI/ADR-RES ovarian.
On to `CC/C(=C(/c1ccc(Cl)cc1)c1ccc(OCCN2CCCCC2)cc1)c1ccc(OC)cc1`, for which the growth in the experiment on SR leukemia was -22.2% (active); in the experiment with RPMI-8226 leukemia, -10.5% (active); in the experiment with OVCAR-8 ovarian, 65.9%; in the experiment on OVCAR-5 ovarian it was 65.4%; with OVCAR-4 ovarian, 69.3%; with SK-OV-3 ovarian, 94.9%. Also, the growth with IGROV1 ovarian is 80.5%; in the experiment on OVCAR-3 ovarian it was 66.4%; in the experiment on HS 578T breast, 85.3%; in the experiment with NCI/ADR-RES ovarian, 71.8%.
As for `O=C(O)CCN1C(=O)/C(=C/C(Cl)=C/c2ccccc2)SC1=S`, the growth in the experiment on SR leukemia is 6.86% (active); in the experiment on RPMI-8226 leukemia it was -8.3% (active); in the experiment on OVCAR-8 ovarian, 22.8%; in the experiment with OVCAR-5 ovarian it was 57.8%; with OVCAR-4 ovarian, 28.7%; in the experiment on SK-OV-3 ovarian it was 94%. Further, the growth was 22.6% in the experiment with IGROV1 ovarian, 2.92% (active) with OVCAR-3 ovarian, 33.8% with HS 578T breast and 11.3% in the experiment with NCI/ADR-RES ovarian.
Consider `CSc1nc2ccccc2cc1/C=[N+](\[O-])c1ccccc1`, for which the growth is 22.1% with SR leukemia; 14.5% in the experiment with RPMI-8226 leukemia; 39.5% in the experiment on OVCAR-8 ovarian; 91.1% in the experiment on OVCAR-5 ovarian; 70.8% in the experiment on OVCAR-4 ovarian; 87.3% in the experiment on SK-OV-3 ovarian. The growth with IGROV1 ovarian is 77.3%; with OVCAR-3 ovarian it was 66.9%; in the experiment on HS 578T breast, 74.1%; in the experiment with NCI/ADR-RES ovarian, 28.5%.
As to `Cc1ccc(-c2nc(N3CCCNCC3)c3oc(-c4ccc(C)cc4)nc3n2)cc1`, the growth with SR leukemia is -44.5% (active); with RPMI-8226 leukemia, -51% (active); with OVCAR-8 ovarian, -58.6% (active); with OVCAR-5 ovarian, 78.5%; with OVCAR-4 ovarian, 2.2% (active); with SK-OV-3 ovarian, 98.1%. For the same compound, the growth with IGROV1 ovarian is 12.2%; with OVCAR-3 ovarian, -67.7% (active); in the experiment on HS 578T breast, 110%; in the experiment with NCI/ADR-RES ovarian it was 16.3%.
Take `O=S(=O)(NCCNc1nccc(-c2c(-c3ccc(F)c(O)c3)nc3occn23)n1)c1ccc(Cl)cc1`: the growth was 75.8% in the experiment on SR leukemia; 85.3% in the experiment with RPMI-8226 leukemia; 86% in the experiment with OVCAR-8 ovarian; 127% in the experiment on OVCAR-5 ovarian; 109% with OVCAR-4 ovarian; 87.1% in the experiment with SK-OV-3 ovarian. Besides, the growth is 87.4% in the experiment with IGROV1 ovarian, 104% in the experiment with OVCAR-3 ovarian, 89% in the experiment on HS 578T breast and 102% with NCI/ADR-RES ovarian.
`COc1cc(OC)c(NC(=O)c2cc3ccccc3cc2O)cc1Cl`: the growth in the experiment on SR leukemia was 82.6%; in the experiment on RPMI-8226 leukemia it was 7.51% (active); in the experiment on OVCAR-8 ovarian, 41.5%; in the experiment with OVCAR-5 ovarian, 89%; with OVCAR-4 ovarian, 41.4%; with SK-OV-3 ovarian, 71.6%. Besides, the growth with IGROV1 ovarian is 1.6% (active); in the experiment on OVCAR-3 ovarian it was 2.27% (active); in the experiment with HS 578T breast, 31.1%; in the experiment on NCI/ADR-RES ovarian it was 14.1%.
Consider `COc1ccc(-c2nn(-c3cccc(Cl)c3)cc2-c2cc(-c3ccc(Br)cc3)nc(N)n2)cc1`, for which the growth in the experiment with SR leukemia was 82%; in the experiment with RPMI-8226 leukemia, 84.1%; in the experiment on OVCAR-8 ovarian, 98.9%; in the experiment on OVCAR-5 ovarian it was 97.2%; with OVCAR-4 ovarian it was 96%; with SK-OV-3 ovarian it was 102%. The growth was 89.2% with IGROV1 ovarian, 107% with OVCAR-3 ovarian, 99.7% in the experiment on HS 578T breast and 99.8% in the experiment on NCI/ADR-RES ovarian.
With `CN1C(=O)/C(=C\c2nc([P+](c3ccccc3)(c3ccccc3)c3ccccc3)c(N3CCOCC3)o2)SC1=S`, the growth in the experiment on SR leukemia is 13.3%; in the experiment on RPMI-8226 leukemia, -21.1% (active); in the experiment on OVCAR-8 ovarian, 96.4%; in the experiment with OVCAR-5 ovarian, 96.7%; with OVCAR-4 ovarian, 90.5%; with SK-OV-3 ovarian, 108%. In addition, the growth in the experiment with IGROV1 ovarian was 5.71% (active); in the experiment with OVCAR-3 ovarian, 100%; in the experiment with HS 578T breast, 90.4%; in the experiment on NCI/ADR-RES ovarian it was 90.5%.
Regarding `COc1cc(-c2csc(NC(=O)c3ccc(N4CCOCC4)c(C(F)(F)F)c3)n2)cc(OC)c1OC`, the growth in the experiment on SR leukemia is 23.3%; in the experiment with RPMI-8226 leukemia it was 6.74% (active); with OVCAR-8 ovarian it was 2.22% (active); in the experiment on OVCAR-5 ovarian, 83.9%; with OVCAR-4 ovarian it was 23.1%; in the experiment on SK-OV-3 ovarian it was 74.5%. Also, the growth is 29.5% in the experiment on IGROV1 ovarian, 38.3% in the experiment with OVCAR-3 ovarian, 60% in the experiment with HS 578T breast and 3.62% (active) with NCI/ADR-RES ovarian.
Turning to `CCOc1nc(-c2ccccc2)cc2c(O)c(C(=O)N/N=C/c3ccccc3)[nH]c(=O)c12`, the growth in the experiment on SR leukemia was 95.2%; in the experiment on RPMI-8226 leukemia, 97.6%; in the experiment with OVCAR-8 ovarian it was 106%; in the experiment with OVCAR-5 ovarian, 111%; with OVCAR-4 ovarian, 119%; in the experiment on SK-OV-3 ovarian it was 109%. In addition, the growth in the experiment with IGROV1 ovarian is 36%; in the experiment with OVCAR-3 ovarian it was 103%; with HS 578T breast it was 104%; in the experiment with NCI/ADR-RES ovarian, 104%.
On to `COc1ccc(C/C(C)=C(\c2ccc(Cl)cc2)c2ccc(OCCN3CCCCC3)cc2)cc1`, for which the growth with SR leukemia was 80.6%; in the experiment with RPMI-8226 leukemia, 90.6%; with OVCAR-8 ovarian it was 94.9%; with OVCAR-5 ovarian, 81.4%; in the experiment with OVCAR-4 ovarian, 102%; in the experiment on SK-OV-3 ovarian it was 103%. Besides, the growth in the experiment with IGROV1 ovarian was 99.9%; with OVCAR-3 ovarian, 114%; in the experiment with HS 578T breast, 86.8%; in the experiment with NCI/ADR-RES ovarian it was 108%.
As to `Cc1ccccc1/C=C/C(=O)c1cccc(OCCCCOc2cccc(C(=O)/C=C/c3ccccc3C)c2)c1`, the growth in the experiment on SR leukemia is 74.4%; with RPMI-8226 leukemia it was -6.51% (active); in the experiment on OVCAR-8 ovarian, 97.6%; in the experiment on OVCAR-5 ovarian, 103%; in the experiment with OVCAR-4 ovarian, 87.1%; in the experiment with SK-OV-3 ovarian, 107%. Further, the growth with IGROV1 ovarian is 96.6%; in the experiment with OVCAR-3 ovarian it was 104%; in the experiment on HS 578T breast, 106%; in the experiment on NCI/ADR-RES ovarian it was 99.1%.
